AmpC inh detg = qHTS Inhibitors of AmpC Beta-Lactamase (assay with detergent); P00811; AmpC hydrolysis of nitrocefin, absorbance 480 nm, 0.01% Triton; Potency, µM (titrated, usually from 114 µM), for the others: at the highest dose activity change, negative = inhibition, most hits filed as inhibitors; 0.041% of 370,000 active;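 further: 0% = no-compound wells and -100% = no-enzyme wells; nearly all actives have a fitted effect of over 25% in size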
Target sequence (P00811 whole entry, looked up): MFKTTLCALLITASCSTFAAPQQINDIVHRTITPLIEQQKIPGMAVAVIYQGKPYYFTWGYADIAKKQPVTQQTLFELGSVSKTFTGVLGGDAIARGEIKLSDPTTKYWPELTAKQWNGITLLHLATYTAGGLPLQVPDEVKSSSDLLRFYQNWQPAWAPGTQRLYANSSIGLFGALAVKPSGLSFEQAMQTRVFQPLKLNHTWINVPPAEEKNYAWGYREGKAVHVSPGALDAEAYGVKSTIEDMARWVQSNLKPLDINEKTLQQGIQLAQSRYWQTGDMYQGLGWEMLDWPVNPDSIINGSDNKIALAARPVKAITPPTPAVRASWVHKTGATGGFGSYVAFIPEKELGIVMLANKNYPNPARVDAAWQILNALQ
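AmpC (5.3 nM in the dispensed reagent) in 20 mM phosphate pH 7.0 with 0.01% (detergent screen) or 0.0001% Triton X-100 was preincubated with compounds for 15 min at room temperature. Nitrocefin was then added from an 800 uM solution, and hydrolysis was followed at 480 nm.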
AmpC no deterg = qHTS Inhibitors of AmpC Beta-Lactamase (assay without detergent); P00811; AmpC nitrocefin hydrolysis, absorbance 480 nm, 0.0001% Triton; Potency, µM (series often up to 57.1 µM), for the others: at the top dose activity change, negative = inhibition, most hits filed as inhibitors; 0.52% of 330,000 active;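 further: plate controls were no compound for no effect and no enzyme for full effect; nearly all actives have a fitted effect of over 20% in size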
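20 mM phosphate pH 7.0 + 0.01% (detergent screen) or 0.0001% Triton X-100; 5.3 nM AmpC reagent; cpd preinc 15 min RT; nitrocefin (800 uM stock) to start; A480 q20 s × 4 min; Activity was normalised to no-enzyme and no-compound control wells.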
Giardia FBPA inh = qHTS Assay for Inhibitors of Fructose-1,6-bisphosphate Aldolase from Giardia Lamblia. A8B2U2. purified Giardia FBPA. Potency, µM (titrated, usually from 59.6 µM), without a hit: at the highest dose activity, negative = inhibition, most hits filed as inhibitors. 0.71% of 290,000 active. AID 2451, 2010; further: nearly all actives have a fitted effect of over 55% in size
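40 nM FBPA preincubated 10 min at RT with compound (up to 57.5 uM final), then substrate plus GAPDH/TPI/NAD/arsenate coupling and diaphorase/resazurin added. Fluorescence read after 20 min at RT, 525/598 nm.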
Sm TGR inh = qHTS Assay for the Inhibitors of Schistosoma Mansoni Peroxiredoxins | Schistosoma mansoni thioredoxin glutathione reductase (TGR), Q962Y6 | purified TGR, DTNB reduction, TNB absorbance 405 nm | Potency, µM (doses to about 114 µM), for the others: top-dose activity change, negative = inhibition, hits mostly inhibitors | 3% of 360,000 active; further: nearly all actives have a fitted effect of over 60% in size
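TGR 20 nM + NADPH 100 uM (dispensed conc.), cpd preinc 15 min RT; start with NADPH (500 uM addition) then DTNB (15 mM addition). Kinetic TNB absorbance, 405 nm filter. Four-parameter Hill fit across titration.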
Active calls of the source: *; ? = inconclusive; . = not tested or not shown; [ ] = remark or other dose. In the library only some 3.6% were active in any assay of this set; here they are far more common. The call rests on the fitted dose curve; in most records, active means well fitted curve in the direction sought with a large enough effect; inconclusive means small, poorly fitted or top-dose-only effect, or another doubt; inactive means no such curve, though single readings can be large; an effect the other way counts as inactive or inconclusive. Unless noted, on the % scale 0 is the no-effect control and ±100 the full control effect; potency means the concentration at half of the fitted maximal effect.

SMILES	AmpC inh detg	AmpC no deterg	Giardia FBPA inh	Sm TGR inh
Cc1ccc(-c2ccc(/C=N/NC(=O)Cc3nnc(N)s3)o2)cc1Cl	-9.8%	-26.2%	-6.5%	4.5%
CCc1ccc(S(=O)(=O)/N=C2\C=CC(=O)c3ccccc32)cc1	-4.0%	15.8µM*	7.06µM*	8.91µM*
C=C1c2cccc(OC)c2O[C@H](C(=O)OCC)[C@@H]1CCC(C)C	.	.	-5.8%[89.2 µM]	.
CSc1ccc(C2N=C(c3ccccc3)NO2)cc1 (configuration not stated)	-0.1%	?	-17.6%	?
Cc1ccc(-n2nnnc2-c2ccco2)cc1	-9.2%	-8.1%	-3.0%	-7.1%
C=CCSc1nc(N)c(C#N)c(-c2ccccc2)c1C#N	-15.4%	-19.1%	6.7%	-14.1%
CCC(=O)Nc1nnc(S(=O)(=O)N(C)Cc2ccco2)s1	0.8%	-24.2%	.	35.5µM*
CCOc1ccc(-c2nnc3ccc(SCC(=O)NCc4ccco4)nn23)cc1	1.1%	4.4%	-2.6%	14.8%
NC(=O)C1CCN(C(=O)COc2ccc3ccc(=O)oc3c2)CC1	?	13.5%	-4.5%	-7.2%
c1csc(C2Nc3cccc4cccc(c34)N2)c1	1.8%	-24.0%	-29.3%	22.4µM*
CCOC(=O)c1c(N)sc2c1CCN(Cc1ccccc1)C2	.	.	17.7µM*	.
O=C(O)c1cccc(N2C(=O)c3cccc4cccc(c34)C2=O)c1	-14.1%	-10.8%	17.5%	2.5%
COC(=O)c1ccc(NC(=S)NNC(=O)c2ccccc2)cc1	-9.1%	-31.1%	24.9%	8.0%
COC(=O)c1ccc(NC(=S)Nc2ccc3ccccc3c2)cc1	-1.0%	0.251µM*	-2.6%	-32.2%
CCOc1ccc(C2C(C(=O)/C=C/c3ccco3)=C(O)C(=O)N2CCN2CCOCC2)cc1OC (configuration not stated)	1.4%	63.5%	7.92µM*	5.01µM*
CCOc1ccc(NC(=O)c2c(NCc3cccs3)sc3c2CCCCC3)cc1	2.1%	.	.	7.94µM*
CCCOc1cccc(C2/C(=C(/O)c3ccccc3)C(=O)C(=O)N2CCN(C)C)c1 (configuration not stated)	2.8%	-6.9%	0.8%	-27.3%
COc1ccc(NC(=O)c2c(NCc3cccs3)sc3c2CCCCC3)cc1	-0.7%	.	.	17.8µM*
CNC(=S)Nc1ccc(C(N)=O)cc1	-6.0%	-18.7%	1.4%	39.8µM*
O=C(CCl)Nc1cccc(Oc2ccccc2)c1	-13.5%	-50.3%	-8.2%	11.2µM*
COc1ccc(OC)c(NC(=O)c2cc(S(=O)(=O)N(C)C)ccc2N2CCCC2)c1	?	40.1%	.	-6.7%
Cc1ccc(-c2nnc3ccc(SCC(=O)NCc4ccco4)nn23)cc1	-20.4%	-13.5%	3.9%	50.1µM*
CCN(Cc1ccccc1)C(=O)c1c(C)oc2ncn(C)c(=O)c12	2.7%	.	.	11.2%
CN(C)C(=O)c1ccc(-c2cncnc2N2CCNCC2)cc1	.	.	-8.5%	.
COCc1nnc(SCC(=O)NC(C)c2ccccc2)n1-c1ccccc1 (configuration not stated)	-1.6%	0.398µM*	-0.3%	-16.0%
CNC(=O)Oc1ccc2c(c1)[C@]1(C)CCN(C)[C@@H]1N2C	-16.0%	-22.5%	?	0.0%
Cc1cc(O)c(C(=O)/C=C/c2ccccc2O)c(=O)o1	-0.1%	-49.0%	-10.5%	?
Cc1ccc(-c2nc(CS(=O)(=O)CC(=O)NC3CC3)c(C)o2)cc1	3.7%	29.7%	.	31.6µM*
CN1CC[C@@]2(C)c3cc(O)ccc3N(C)C12 (some centres not stated)	.	.	2.81µM*	.
